D1 agonist = human D1 receptor agonism; P21728; HEK293 T-REx D1 cells, calcium flux, agonist mode; activation, % at 2 µM; 360,000 compounds, 1% hits; AID 504660; in the data active means activation above about 30%; further: 0% is about no effect
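Inducible HEK293 T-REx D1 cells, force-coupled to calcium signalling, were plated at 4000 cells/well with tetracycline and held overnight at 30 C. After no-wash calcium dye loading, compound-evoked calcium rise over 180 s flagged agonists.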
D1 potentiator = human D1 dopamine receptor positive modulation | HEK293 TREx D1 cells, calcium flux, dopamine EC20 potentiation | 360,000 compounds, 0.036% hits | potentiation, % at 10 µM | P21728; in the data active means potentiation above about 30%; further: 0% is about no effect
DRD3 agonist = D3 dopamine receptor (human) agonism; D3R DiscoveRx beta-arrestin cells, luminescence, 90 min; 410,000 compounds, 0.58% hits; AID 652048; max activation, %; in the data active means max activation above about 30%; further: 0% is about no effect
Target sequence (P35462 whole entry, looked up): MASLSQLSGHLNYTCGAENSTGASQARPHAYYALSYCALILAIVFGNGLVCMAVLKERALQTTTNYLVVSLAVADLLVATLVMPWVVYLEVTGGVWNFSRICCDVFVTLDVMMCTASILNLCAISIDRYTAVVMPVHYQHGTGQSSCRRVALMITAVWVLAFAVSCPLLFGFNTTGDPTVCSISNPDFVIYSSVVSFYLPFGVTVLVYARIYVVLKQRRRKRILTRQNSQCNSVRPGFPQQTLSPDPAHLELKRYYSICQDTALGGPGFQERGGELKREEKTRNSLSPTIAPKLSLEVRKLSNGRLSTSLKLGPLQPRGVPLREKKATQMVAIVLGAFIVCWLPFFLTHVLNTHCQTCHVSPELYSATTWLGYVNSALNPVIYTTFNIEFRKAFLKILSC
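Agonist-mode cell screen: cells plated at 1500/well and incubated overnight at 37 °C, then exposed to library compounds for 90 min at 37 °C. Detection reagent was added for 30–60 min at room temperature, and luminescence was read.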
DRD3 antagonist = D3 dopamine receptor (human) antagonism | max response, negative = inhibition, % | 360,000 compounds, 2.5% hits | D3R cells, DiscoveRx beta-arrestin luminescence, antagonist mode; hits give low values; in the data active means max response below about -50%; inconclusive means no clear call, values can overlap the other calls; further: on the % scale 0 is the no-effect control and ±100 the full control effect
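Cells plated overnight at 1500 cells/well, then exposed to library compounds with dopamine controls for 90 minutes at 37 degrees C. DiscoveRx reagent added for 30–60 minutes at room temperature; luminescence read, quantitative HTS format.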
D1 antagonist = human D1 dopamine receptor antagonism; HEK293 TREx D1 cells, calcium flux, dopamine EC80; hits give low values; P21728; AID 504652; activity change, negative = inhibition, % at 10 µM; 360,000 compounds, 3.2% hits; in the data active means activity change below about -30%; further: on the % scale 0 is the no-effect control and ±100 the full control effect
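After overnight tetracycline induction at 30 C, force-coupled D1 HEK293 cells took up a no-wash calcium dye at room temperature. Compounds were added and monitored 180 s, and the response to EC80 dopamine was then recorded.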
* = called active by the depositor; ! = a repeat was not active. Shown are actives, neighbours in structure and some others; about 6.1% of the full set was active somewhere.

`CC(C(=O)NCCSCc1cccc(Cl)c1)N(c1ccccc1)S(C)(=O)=O` (configuration not stated) gave D1 agonist 16, D1 potentiator -7, DRD3 agonist 6, DRD3 antagonist 12 and D1 antagonist -32*!.
For Cc1cccc(CS(=O)(=O)c2ncc(Cl)c(C(=O)NCc3ccc4c(c3)OCO4)n2)c1 the results were D1 agonist -1, D1 potentiator 2, DRD3 agonist -1, DRD3 antagonist -97* and D1 antagonist 2.
CCCCSCCCNC(=O)c1c[nH]c2ccc(S(=O)(=O)Nc3cccc(OC)c3)cc2c1=O was read as D1 agonist 3, D1 potentiator -2, DRD3 agonist 7 and D1 antagonist -5.
Screening O=C1NC(=S)N(C(=O)c2ccc(F)cc2)/C1=C/c1ccccc1 returned D1 agonist 80*, D1 potentiator -2, DRD3 agonist -1, DRD3 antagonist 4 and D1 antagonist -8.
CCOC(=O)c1c(C)[nH]c(C(=O)CN(C)CC(=O)Nc2ccccc2Cl)c1C was read as D1 agonist 5, D1 potentiator -11, DRD3 agonist -1, DRD3 antagonist -30 and D1 antagonist -41*.
`CN1CCN(C2=C(Cl)C(=O)N(CCc3ccccc3)C2=O)CC1` gave D1 agonist 9, D1 potentiator -2, DRD3 agonist -6, DRD3 antagonist -71* and D1 antagonist 6.
Screening CCOC(=O)C1CCN(C(c2cccc(OC)c2)c2sc3nc(C)nn3c2O)CC1 (configuration not stated) returned D1 agonist 0, D1 potentiator -9, DRD3 agonist -8, DRD3 antagonist 12 and D1 antagonist -31*.
Cc1ccccc1CN1CC2=C(CCN(Cc3ccccc3)C2=O)N2CCN=C12 was read as DRD3 agonist -12 and DRD3 antagonist -81*.
Cc1ccc2c(=O)c(C(=O)c3ccc(Cl)cc3)cn(CC(=O)Nc3ccc4c(c3)OCCO4)c2n1 was read as D1 agonist 6, D1 potentiator 3, DRD3 agonist 4 and D1 antagonist -2.
Screening CNC(=O)C1CCN(Cc2cc3ccccc3n2Cc2ccccc2C)CC1 returned D1 agonist 6, D1 potentiator -2, DRD3 agonist -13 and D1 antagonist 25.
`CCCOc1ccc(/C=C2\SC(N)=NC2=O)cc1OC` gave D1 agonist 0, D1 potentiator -14, DRD3 agonist -1, DRD3 antagonist 16 and D1 antagonist -42*.
`COc1ccccc1C(=O)Nc1ccc(C(=O)N2CCCCC2)cc1` gave D1 agonist 5, D1 potentiator -1, DRD3 agonist 7, DRD3 antagonist 5 and D1 antagonist -21.
For CCC(Sc1nc2ccncc2[nH]1)C(=O)Nc1ccc(F)cc1 (configuration not stated) the results were D1 agonist -2, D1 potentiator 0, DRD3 agonist 3 and D1 antagonist 29.
CCn1c(COc2ccccc2C)nnc1SCc1nc2ccccc2c(=O)[nH]1 was read as D1 agonist 2, D1 potentiator -3 and D1 antagonist -30*.
For O=S(=O)(Nc1ccc(-n2cccc2)cc1)c1ccc(Cl)cc1Cl the results were D1 agonist 1, D1 potentiator -1, DRD3 agonist -1, DRD3 antagonist -53* and D1 antagonist -6.
For CCOc1ccccc1CNC(=O)CCCn1c(=O)c2cccn2c2ccc(F)cc21 the results were D1 agonist 0, D1 potentiator -1, DRD3 agonist 5 and D1 antagonist 11.
`COc1ccc(C(=O)NC(=S)Nc2cccc(NC(=O)c3ccco3)c2)cc1[N+](=O)[O-]` gave D1 agonist 1, D1 potentiator -10, DRD3 agonist 7, DRD3 antagonist 18 and D1 antagonist -2.
O=C(Cc1ccccc1)Nc1ccc(F)cc1 was read as D1 agonist 2, D1 potentiator -6, DRD3 agonist 5, DRD3 antagonist 0 and D1 antagonist -2.
Screening CC(C)(C)c1ccc(OCC(=O)NNC(=S)NC(=O)c2ccccc2[N+](=O)[O-])c(Br)c1 returned D1 agonist 2, D1 potentiator -2, DRD3 agonist -10, DRD3 antagonist 0 and D1 antagonist -16.
`COC(=O)c1ccc(CN2CCCC(C(=O)Nc3cccc(-n4cccn4)c3)C2)cc1` (configuration not stated) gave D1 agonist 8, D1 potentiator -3, DRD3 agonist -18, DRD3 antagonist -14 and D1 antagonist 11.
Screening COc1ccc(CNc2ncc(-c3ccccc3)n2C)c2ccccc12 returned D1 agonist 10, D1 potentiator -8, DRD3 agonist -8, DRD3 antagonist -9 and D1 antagonist -5.
For CCOC(=O)C1(CCc2ccccc2)CCN(Cc2ccc(O)cc2)CC1 the results were D1 agonist 18, D1 potentiator -6, DRD3 agonist -23, DRD3 antagonist -57* and D1 antagonist -86*.
For COC(=O)c1ccccc1N1C(=O)[C@@H]2C(c3ccc(Br)cc3)=NO[C@@H]2C1=O the results were D1 agonist 8, D1 potentiator -3, DRD3 agonist 3, DRD3 antagonist 3 and D1 antagonist -48*.
For CCOC(=O)Cc1csc(NC(=O)c2cccs2)n1 the results were D1 agonist 11, D1 potentiator -4, DRD3 agonist -9, DRD3 antagonist -16 and D1 antagonist -17.
N#C/C(=N\Nc1ccc(F)cc1)C(=O)C1CC1 was read as D1 agonist 14, D1 potentiator 3, DRD3 agonist 4, DRD3 antagonist -9 and D1 antagonist -7.
`CC1=CC(C)(C)NC(=S)N1c1cccc(Cl)c1` gave DRD3 agonist 7 and DRD3 antagonist 3.
`COc1ccccc1N1CCN(C(=O)CCC(=O)N2CCN(c3ccc(F)cc3)CC2)CC1` gave D1 agonist 7, D1 potentiator -3, DRD3 agonist 8, DRD3 antagonist 11 and D1 antagonist -27.
Screening Cc1nn(-c2ccccc2)c(C)c1/C=C/C(=O)OCC(=O)N(C)C1CCS(=O)(=O)C1 (configuration not stated) returned D1 agonist 2, D1 potentiator -6, DRD3 agonist -7, DRD3 antagonist -16 and D1 antagonist -84*.
Screening CCc1nc2ccccc2c(C(=O)O)c1C returned D1 agonist 2, D1 potentiator -3, DRD3 agonist -3, DRD3 antagonist 27 and D1 antagonist 3.
`COc1ccc(CNCCC(c2ccc(F)cc2)c2ccc(OC)cc2)cc1` (configuration not stated) gave D1 agonist 34*, D1 potentiator -5, DRD3 agonist -13, DRD3 antagonist -18 and D1 antagonist 4.
Screening O=C(OCC(=O)N1CCCCC1)c1cc(NS(=O)(=O)c2ccc(Cl)c([N+](=O)[O-])c2)ccc1O returned D1 agonist 6, D1 potentiator -9, DRD3 agonist -8, DRD3 antagonist -50* and D1 antagonist 0.
